According to PMC8384837, “Expanding the binding specificity for RNA recognition by a PUF domain”:

Legend:
Assay in all cases: yeast three-hybrid, YBZ-1, SC-Leu-His + 0.5 mM 3-AT, 4 days
Details in all cases: tags: N-Gal4 AD-HA kept; label: inside an RPR1-promoter hybrid RNA with tandem MS2 sites; ssRNA
[1] = target: PUM1 PUF domain R7-KRQ (Homo sapiens, UniProt Q14671 828-1176, S1079K;N1080R;E1083Q)
Outline: (§1)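 A centromeric plasmid in strain YBZ-1 co-expressed Pumilio-1 PUF domain libraries, randomized at the three base-contacting residues of each repeat, with matching RNA elements; the strain carries a LexA–MS2 coat fusion and a HIS3 reporter. After four days on SC-Leu (input) or SC-Leu-His + 0.5 mM 3-AT (selection), the repeat regions were PCR-amplified and Illumina-sequenced. The interaction score is the log change in variant frequency from input to selection, using log2 and a pseudocount of 1 where absent.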

[2] = target: PUM1 PUF domain R7-HHP (Homo sapiens, UniProt Q14671 828-1176, S1079H;N1080H;E1083P)
Sequence of PUM1 PUF domain R7-HHP (Q14671 828-1176 S1079H/N1080H/E1083P): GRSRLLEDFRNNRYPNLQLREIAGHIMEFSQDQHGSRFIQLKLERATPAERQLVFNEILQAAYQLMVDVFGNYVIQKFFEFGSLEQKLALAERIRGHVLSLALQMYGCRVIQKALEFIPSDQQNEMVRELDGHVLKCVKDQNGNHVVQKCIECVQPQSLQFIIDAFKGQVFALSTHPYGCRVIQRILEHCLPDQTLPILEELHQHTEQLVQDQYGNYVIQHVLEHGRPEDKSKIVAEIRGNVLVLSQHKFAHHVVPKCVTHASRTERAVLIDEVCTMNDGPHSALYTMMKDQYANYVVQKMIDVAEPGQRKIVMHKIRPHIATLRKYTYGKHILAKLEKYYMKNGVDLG
Outline: as §1

[3] = target: PUM1 PUF domain R7-KPM (Homo sapiens, UniProt Q14671 828-1176, S1079K;N1080P;E1083M)
Sequence of PUM1 PUF domain R7-KPM (Q14671 828-1176 S1079K/N1080P/E1083M): as the sequence (Q14671 828-1176 S1079H/N1080H/E1083P) above, with H252K, H253P, P256M counted along it
Outline: as §1

[4] = target: PUM1 PUF domain R5-GRP (Homo sapiens, UniProt Q14671 828-1176, C1007G;Q1011P)
Sequence of PUM1 PUF domain R5-GRP (Q14671 828-1176 C1007G/Q1011P): as the sequence (Q14671 828-1176 S1079H/N1080H/E1083P) above, with C180G, Q184P, H252S, H253N, P256E counted along it
Outline: as §1

[5] = target: PUM1 PUF domain R5-DRL (Homo sapiens, UniProt Q14671 828-1176, C1007D;Q1011L)
Sequence of PUM1 PUF domain R5-DRL (Q14671 828-1176 C1007D/Q1011L): as the sequence (Q14671 828-1176 S1079H/N1080H/E1083P) above, with C180D, Q184L, H252S, H253N, P256E counted along it
Outline: as §1

[6] = target: PUM1 PUF domain R5-SKQ (Homo sapiens, UniProt Q14671 828-1176, C1007S;R1008K)
Sequence of PUM1 PUF domain R5-SKQ (Q14671 828-1176 C1007S/R1008K): as the sequence (Q14671 828-1176 S1079H/N1080H/E1083P) above, with C180S, R181K, H252S, H253N, P256E counted along it
Outline: as §1

[7] = target: PUM1 PUF domain R5-ERG (Homo sapiens, UniProt Q14671 828-1176, C1007E;Q1011G)
Sequence of PUM1 PUF domain R5-ERG (Q14671 828-1176 C1007E/Q1011G): as the sequence (Q14671 828-1176 S1079H/N1080H/E1083P) above, with C180E, Q184G, H252S, H253N, P256E counted along it
Outline: as §1

[8] = target: PUM1 PUF domain R3-CYF (Homo sapiens, UniProt Q14671 828-1176, R936Y;Q939F)
Sequence of PUM1 PUF domain R3-CYF (Q14671 828-1176 R936Y/Q939F): as the sequence (Q14671 828-1176 S1079H/N1080H/E1083P) above, with R109Y, Q112F, H252S, H253N, P256E counted along it
Outline: as §1

[9] = target: PUM1 PUF domain R8-RHP (Homo sapiens, UniProt Q14671 828-1176, N1122R;Y1123H;Q1126P)
Sequence of PUM1 PUF domain R8-RHP (Q14671 828-1176 N1122R/Y1123H/Q1126P): as the sequence (Q14671 828-1176 S1079H/N1080H/E1083P) above, with H252S, H253N, P256E, N295R, Y296H, Q299P counted along it
Outline: as §1

[10] = target: PUM1 PUF domain R5-KYK (Homo sapiens, UniProt Q14671 828-1176, C1007K;R1008Y;Q1011K)
Sequence of PUM1 PUF domain R5-KYK (Q14671 828-1176 C1007K/R1008Y/Q1011K): as the sequence (Q14671 828-1176 S1079H/N1080H/E1083P) above, with C180K, R181Y, Q184K, H252S, H253N, P256E counted along it
Outline: as §1

[11] = target: PUM1 PUF domain R8-HYC (Homo sapiens, UniProt Q14671 828-1176, N1122H;Q1126C)
Sequence of PUM1 PUF domain R8-HYC (Q14671 828-1176 N1122H/Q1126C): as the sequence (Q14671 828-1176 S1079H/N1080H/E1083P) above, with H252S, H253N, P256E, N295H, Q299C counted along it
Outline: as §1

[12] = target: PUM1 PUF domain R1-RLE (Homo sapiens, UniProt Q14671 828-1176, S863R;R864L;Q867E)
Sequence of PUM1 PUF domain R1-RLE (Q14671 828-1176 S863R/R864L/Q867E): as the sequence (Q14671 828-1176 S1079H/N1080H/E1083P) above, with S36R, R37L, Q40E, H252S, H253N, P256E counted along it
Outline: as §1

[13] = target: PUM1 PUF domain R5-GPR (Homo sapiens, UniProt Q14671 828-1176, C1007G;R1008P;Q1011R)
Sequence of PUM1 PUF domain R5-GPR (Q14671 828-1176 C1007G/R1008P/Q1011R): as the sequence (Q14671 828-1176 S1079H/N1080H/E1083P) above, with C180G, R181P, Q184R, H252S, H253N, P256E counted along it
Outline: as §1

[14] = target: PUM1 PUF domain R4-CPC (Homo sapiens, UniProt Q14671 828-1176, N971C;H972P;Q975C)
Sequence of PUM1 PUF domain R4-CPC (Q14671 828-1176 N971C/H972P/Q975C): as the sequence (Q14671 828-1176 S1079H/N1080H/E1083P) above, with N144C, H145P, Q148C, H252S, H253N, P256E counted along it
Outline: as §1

[15] = target: PUM1 PUF domain R5-QVR (Homo sapiens, UniProt Q14671 828-1176, C1007Q;R1008V;Q1011R)
Sequence of PUM1 PUF domain R5-QVR (Q14671 828-1176 C1007Q/R1008V/Q1011R): as the sequence (Q14671 828-1176 S1079H/N1080H/E1083P) above, with C180Q, R181V, Q184R, H252S, H253N, P256E counted along it
Outline: as §1

[16] = target: PUM1 PUF domain R5-KSQ (Homo sapiens, UniProt Q14671 828-1176, C1007K;R1008S)
Sequence of PUM1 PUF domain R5-KSQ (Q14671 828-1176 C1007K/R1008S): as the sequence (Q14671 828-1176 S1079H/N1080H/E1083P) above, with C180K, R181S, H252S, H253N, P256E counted along it
Outline: as §1

[17] = target: PUM1 PUF domain R4-CNC (Homo sapiens, UniProt Q14671 828-1176, N971C;H972N;Q975C)
Sequence of PUM1 PUF domain R4-CNC (Q14671 828-1176 N971C/H972N/Q975C): as the sequence (Q14671 828-1176 S1079H/N1080H/E1083P) above, with N144C, H145N, Q148C, H252S, H253N, P256E counted along it
Outline: as §1

[18] = target: PUM1 PUF domain R1-SGR (Homo sapiens, UniProt Q14671 828-1176, R864G;Q867R)
Sequence of PUM1 PUF domain R1-SGR (Q14671 828-1176 R864G/Q867R): as the sequence (Q14671 828-1176 S1079H/N1080H/E1083P) above, with R37G, Q40R, H252S, H253N, P256E counted along it
Outline: as §1

[19] = target: PUM1 PUF domain R3-FSG (Homo sapiens, UniProt Q14671 828-1176, C935F;R936S;Q939G)
Sequence of PUM1 PUF domain R3-FSG (Q14671 828-1176 C935F/R936S/Q939G): as the sequence (Q14671 828-1176 S1079H/N1080H/E1083P) above, with C108F, R109S, Q112G, H252S, H253N, P256E counted along it
Outline: as §1

[20] = target: PUM1 PUF domain R3-YWT (Homo sapiens, UniProt Q14671 828-1176, C935Y;R936W;Q939T)
Sequence of PUM1 PUF domain R3-YWT (Q14671 828-1176 C935Y/R936W/Q939T): as the sequence (Q14671 828-1176 S1079H/N1080H/E1083P) above, with C108Y, R109W, Q112T, H252S, H253N, P256E counted along it
Outline: as §1

Sequence of PUM1 PUF domain R7-KRQ (Q14671 828-1176 S1079K/N1080R/E1083Q): as the sequence (Q14671 828-1176 S1079H/N1080H/E1083P) above, with H252K, H253R, P256Q counted along it

In the case of “GGCUAGAACUAGUGGAUCCCCCGGCGCCCGGCGGCUCGAGCCCGGGUAAGUCUAAAUAGUCUGCAUGCCGCCGGGCGCCAUGCCUGCAGGUCGACUCUAGAAAACAUG”, the binding signal [1] is reported as 2.89 log2 enrichment (interaction score), the binding signal [2] is reported as 2.54 log2 enrichment (interaction score) and the binding signal [3] is reported as 3.19 log2 enrichment (interaction score).

In the case of “GGCUAGAACUAGUGGAUCCCCCGGCGCCCGGCGGCUCGAGCCCGGGUAAGUGUGAAUAGUCUGCAUGCCGCCGGGCGCCAUGCCUGCAGGUCGACUCUAGAAAACAUG”, the binding signal [4] is reported as 1.44 log2 enrichment (interaction score), the binding signal [5] is reported as 1.6 log2 enrichment (interaction score) and the binding signal [6] is reported as 2.39 log2 enrichment (interaction score). The binding signal [7] was 1.54 log2 enrichment (interaction score).

In the case of “GGCUAGAACUAGUGGAUCCCCCGGCGCCCGGCGGCUCGAGCCCGGGUAAGUGUAAAUAGUCUGCAUGCCGCCGGGCGCCAUGCCUGCAGGUCGACUCUAGAAAACAUG”, the binding signal [4] is reported as 2.96 log2 enrichment (interaction score), the binding signal [8] is reported as 5.41 log2 enrichment (interaction score) and the binding signal [9] is reported as 5.42 log2 enrichment (interaction score). The binding signal [5] was 2.34 log2 enrichment (interaction score), the binding signal [10] was 2.74 log2 enrichment (interaction score) and the binding signal [11] was 3.69 log2 enrichment (interaction score). The binding signal [7] was 3.47 log2 enrichment (interaction score).

For “GGCUAGAACUAGUGGAUCCCCCGGCGCCCGGCGGCUCGAGCCCGGGUAAGUGUAAAUUGUCUGCAUGCCGCCGGGCGCCAUGCCUGCAGGUCGACUCUAGAAAACAUG”, the binding signal [12] was 2.88 log2 enrichment (interaction score).

“GGCUAGAACUAGUGGAUCCCCCGGCGCCCGGCGGCUCGAGCCCGGGUAAGCGUAAAUAGUCUGCAUGCCGCCGGGCGCCAUGCCUGCAGGUCGACUCUAGAAAACAUG” was tested, and the binding signal [9] was 5.5 log2 enrichment (interaction score).

In the case of “GGCUAGAACUAGUGGAUCCCCCGGCGCCCGGCGGCUCGAGCCCGGGUAAGUGUUAAUAGUCUGCAUGCCGCCGGGCGCCAUGCCUGCAGGUCGACUCUAGAAAACAUG”, the binding signal [4] is reported as 0.43 log2 enrichment (interaction score) and the binding signal [13] is reported as 2.39 log2 enrichment (interaction score).

With “GGCUAGAACUAGUGGAUCCCCCGGCGCCCGGCGGCUCGAGCCCGGGUAAGUGUACAUAGUCUGCAUGCCGCCGGGCGCCAUGCCUGCAGGUCGACUCUAGAAAACAUG” the binding signal [14] was 2.9 log2 enrichment (interaction score).

With “GGCUAGAACUAGUGGAUCCCCCGGCGCCCGGCGGCUCGAGCCCGGGUAAGUGUCAAUAGUCUGCAUGCCGCCGGGCGCCAUGCCUGCAGGUCGACUCUAGAAAACAUG” the binding signal [15] was 3.01 log2 enrichment (interaction score), the binding signal [13] was 4.4 log2 enrichment (interaction score) and the binding signal [7] was 2.14 log2 enrichment (interaction score). For the same sequence, the binding signal [16] was 5.03 log2 enrichment (interaction score).

For “GGCUAGAACUAGUGGAUCCCCCGGCGCCCGGCGGCUCGAGCCCGGGUAAGUGUAUAUAGUCUGCAUGCCGCCGGGCGCCAUGCCUGCAGGUCGACUCUAGAAAACAUG”, the binding signal [17] was 3.13 log2 enrichment (interaction score).

With “GGCUAGAACUAGUGGAUCCCCCGGCGCCCGGCGGCUCGAGCCCGGGUAAGUGUAAAUCGUCUGCAUGCCGCCGGGCGCCAUGCCUGCAGGUCGACUCUAGAAAACAUG” the binding signal [18] was 3.72 log2 enrichment (interaction score) and the binding signal [12] was 2.67 log2 enrichment (interaction score).

With “GGCUAGAACUAGUGGAUCCCCCGGCGCCCGGCGGCUCGAGCCCGGGUAAGUGUAAGUAGUCUGCAUGCCGCCGGGCGCCAUGCCUGCAGGUCGACUCUAGAAAACAUG” the binding signal [19] was 3.59 log2 enrichment (interaction score).

With “GGCUAGAACUAGUGGAUCCCCCGGCGCCCGGCGGCUCGAGCCCGGGUAAGUAUAAAUAGUCUGCAUGCCGCCGGGCGCCAUGCCUGCAGGUCGACUCUAGAAAACAUG” the binding signal [2] was 2.33 log2 enrichment (interaction score).

For “GGCUAGAACUAGUGGAUCCCCCGGCGCCCGGCGGCUCGAGCCCGGGUAAGUGUAAUUAGUCUGCAUGCCGCCGGGCGCCAUGCCUGCAGGUCGACUCUAGAAAACAUG”, the binding signal [20] was 2.71 log2 enrichment (interaction score).
